This is an account of results in PubChem BioAssay.

Records with an inconclusive call do not appear. For part of these data: Measured potencies and affinities stand elsewhere. Calls of active or inactive are those of the source. No stated cut-off is given here; in the data, active means fluorescence slope change above about 50%; inconclusive means mostly about 31% to 49%; inactive means weaker than that.

Assay [1] addresses ATP-dependent translocase ABCB1 (Homo sapiens) (UniProt P08183). Kind of assay: MDR1 (ABCB1) efflux transporter inhibition, cell-based (AID 377). The note with it: MDR1-expressing cells, fluorescent substrate accumulation slope; stronger effect = higher value; concentration not given here.
Assay [2] is described as follows: polyglutamine-triggered caspase-3 activation inhibitors, cell-based (AID 1583). The conditions noted are these: polyglutamine-induced caspase-3 activation, cell assay; stronger effect = higher value;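 tested at 10 µM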.
A short description of assay [3]: suppressors of polyQ aggregation in yeast, 75Q-TubU reporter (AID 1593). The conditions noted are these: Yeast 75Q polyglutamine aggregation reporter.
Assay [4] can be described thus: rescue of polyQ-huntingtin neuronal dysfunction in worms, whole organism, C. elegans mechanosensory neurons, N-terminal huntingtin (AID 1599). The conditions noted are these: touch response, stronger effect = higher value.
Assay [5] is described as follows: inhibitors of mitochondrial cytochrome c release, biochemical, purified mitochondria (AID 1603).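 Further: mouse liver mitochondria challenged with calcium chloride; signal normalized to the plate average as 100%.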 The conditions noted are these: stronger effect = lower value.
The nature of assay [6]: inhibitors of polyQ protein aggregation (AID 1604). The note with it: polyglutamine-induced protein aggregation inhibition assay; stronger effect = higher value; tested at 2.5 µM.

ATP-dependent translocase ABCB1 (Homo sapiens), sequence (P08183 whole entry, looked up): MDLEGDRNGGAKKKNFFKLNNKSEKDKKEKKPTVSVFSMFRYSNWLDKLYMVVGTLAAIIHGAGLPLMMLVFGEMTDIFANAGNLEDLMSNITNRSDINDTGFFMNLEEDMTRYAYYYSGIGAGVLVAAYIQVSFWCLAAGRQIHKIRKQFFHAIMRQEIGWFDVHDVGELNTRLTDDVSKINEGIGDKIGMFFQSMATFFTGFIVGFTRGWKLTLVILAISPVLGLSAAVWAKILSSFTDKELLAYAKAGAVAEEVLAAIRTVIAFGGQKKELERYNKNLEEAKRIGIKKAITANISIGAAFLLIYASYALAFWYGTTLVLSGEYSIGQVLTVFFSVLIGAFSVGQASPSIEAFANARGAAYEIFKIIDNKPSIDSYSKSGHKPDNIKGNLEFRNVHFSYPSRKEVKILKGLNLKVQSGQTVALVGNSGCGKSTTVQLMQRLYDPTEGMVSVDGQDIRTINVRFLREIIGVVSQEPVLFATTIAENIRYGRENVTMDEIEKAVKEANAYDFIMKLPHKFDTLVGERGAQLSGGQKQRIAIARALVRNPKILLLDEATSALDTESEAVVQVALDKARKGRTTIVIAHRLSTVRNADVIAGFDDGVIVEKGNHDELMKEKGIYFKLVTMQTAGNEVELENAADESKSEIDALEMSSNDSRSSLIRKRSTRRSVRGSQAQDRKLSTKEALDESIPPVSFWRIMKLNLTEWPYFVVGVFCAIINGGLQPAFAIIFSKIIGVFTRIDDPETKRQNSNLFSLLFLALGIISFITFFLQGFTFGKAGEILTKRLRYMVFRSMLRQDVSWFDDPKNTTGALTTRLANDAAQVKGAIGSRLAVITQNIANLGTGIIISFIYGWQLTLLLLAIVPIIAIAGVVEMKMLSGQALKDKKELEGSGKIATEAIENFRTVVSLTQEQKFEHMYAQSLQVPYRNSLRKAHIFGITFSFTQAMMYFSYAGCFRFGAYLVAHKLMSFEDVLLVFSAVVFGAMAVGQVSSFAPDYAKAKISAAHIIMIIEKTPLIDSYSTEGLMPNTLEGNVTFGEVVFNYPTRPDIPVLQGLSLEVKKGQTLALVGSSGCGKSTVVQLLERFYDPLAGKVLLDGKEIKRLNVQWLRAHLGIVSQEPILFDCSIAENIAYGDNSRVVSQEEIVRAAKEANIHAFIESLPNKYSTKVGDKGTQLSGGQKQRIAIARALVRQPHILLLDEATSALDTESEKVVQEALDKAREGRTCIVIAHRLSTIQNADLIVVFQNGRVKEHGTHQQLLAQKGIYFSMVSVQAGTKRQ

As a reminder, the inhibition is the drop in the measured response relative to a control, in per cent. Consider `CN1CCC(=C2c3ccccc3CC(=O)c3sccc32)CC1`, for which the fluorescence slope change in assay [1] is 20.2% (inactive). For the same compound, in assay [2], the inhibition was found to be 9.78%. Besides, in assay [3], the score came out at 1.65. In assay [4], this compound came in with a rescue above control of 1.84. Moreover, the cytochrome c release ratio in assay [5] stood at 1.14. Also, in assay [6], the inhibition of aggregation is 57.6%.
Regarding `CCN(CC)CCNC(=O)c1cc(S(C)(=O)=O)ccc1OC`, in assay [1], the fluorescence slope change was 144% (active). Further, the inhibition in assay [2] amounted to 6.97%. The score in assay [3] came to 1.47. In addition, in assay [4], the rescue above control came to 10. The cytochrome c release ratio in assay [5] came out at 5.94. The compound further came in with an inhibition of aggregation in assay [6] of 79.2%.
Take `CC(CN(C)C)CN1c2ccccc2CCc2ccccc21` (stereo not given): the fluorescence slope change in assay [1] is 61.2% (active). Also, in assay [2], the inhibition turned out to be 11.6%. The same compound returned a score in assay [3] of 1.5. The same compound had a rescue above control in assay [4] of -11.6. Further, the cytochrome c release ratio in assay [5] came out at 0.94. Moreover, the inhibition of aggregation in assay [6] is 23.8%.
On to `OC(CCN1CCCCC1)(c1ccccc1)c1ccccc1`, for which, in assay [1], the fluorescence slope change is 18.2% (inactive). In addition, the inhibition in assay [2] was found to be 19.5%. Besides, the score in assay [3] is 1.21. Further, the rescue above control in assay [4] amounted to 10.4. For the same compound, the cytochrome c release ratio in assay [5] is 1.45. In addition, the inhibition of aggregation in assay [6] stood at 65%.
Consider `CC(C)COCC(CN(Cc1ccccc1)c1ccccc1)N1CCCC1` (stereo not given), for which the fluorescence slope change in assay [1] is 131% (active). For the same compound, in assay [2], the inhibition came to 7.56%. The compound further came in with a score in assay [3] of 1.17. Also, the rescue above control in assay [4] was found to be 1.23. Further, the cytochrome c release ratio in assay [5] is 0.32. This compound also yielded an inhibition of aggregation in assay [6] of 23.6%.
Consider `Cc1nnc(SCC2=C(C(=O)O)N3C(=O)[C@@H](NC(=O)Cn4cnnn4)[C@H]3SC2)s1`, for which the fluorescence slope change in assay [1] is -6.8% (inactive). Besides, the inhibition in assay [2] stood at 0.61%. The same compound returned a score in assay [3] of 1.27. The rescue above control in assay [4] stood at 4.54. The cytochrome c release ratio in assay [5] came to 0.92. The inhibition of aggregation in assay [6] was found to be 13.4%.
Take `CN1CCC[C@@H]1CCO[C@](C)(c1ccccc1)c1ccc(Cl)cc1`: in assay [1], the fluorescence slope change is 188% (active). In assay [2], the inhibition was found to be 2.42%. This compound also showed a score in assay [3] of 1.25. This compound also had a rescue above control in assay [4] of 0. Further, in assay [5], the cytochrome c release ratio amounted to 1.13. Also, the inhibition of aggregation in assay [6] turned out to be 76.2%.
`CC(Cc1cccc(C(F)(F)F)c1)NCCOC(=O)c1ccccc1` (stereo not given): the fluorescence slope change in assay [1] is 69.3% (active). Besides, the inhibition in assay [2] was found to be 15%. Further, the score in assay [3] is 1.42. The rescue above control in assay [4] stood at 0. Moreover, in assay [5], the cytochrome c release ratio was 1.02. The inhibition of aggregation in assay [6] was 40.9%.
Take `CCOC(=O)c1ccc(N)cc1`: the fluorescence slope change in assay [1] is 53.5% (active). Also, the inhibition in assay [2] is -9.37%. The compound further had a score in assay [3] of 1.06. This compound registered a rescue above control in assay [4] of -11.4. The cytochrome c release ratio in assay [5] turned out to be 0.65. The compound further came in with an inhibition of aggregation in assay [6] of 53%.
As for `COCCc1ccc(OCC(O)CNC(C)C)cc1` (stereo not given), the fluorescence slope change in assay [1] is 51% (active). Moreover, the inhibition in assay [2] turned out to be 9.55%. Moreover, in assay [3], the score turned out to be 0.98. The same compound had a rescue above control in assay [4] of -6.09. Further, in assay [5], the cytochrome c release ratio turned out to be 0.97. Further, in assay [6], the inhibition of aggregation is 69.7%.
Regarding `CC(=O)Nc1ccc(OCC(O)CNC(C)C)cc1` (stereo not given), the fluorescence slope change in assay [1] was 57.7% (active). Besides, the inhibition in assay [2] amounted to 19.6%. In assay [3], this compound displayed a score of 1. Moreover, in assay [4], the rescue above control came out at 6.87. In addition, the cytochrome c release ratio in assay [5] came out at 0.77. The same compound returned an inhibition of aggregation in assay [6] of 66.7%.
On to `CCn1cc(C(=O)O)c(=O)c2cnc(N3CCCC3)nc21`, for which the fluorescence slope change in assay [1] is 55.2% (active). Moreover, the inhibition in assay [2] is -13.1%. For the same compound, in assay [3], the score came out at 0.98. This compound gave a rescue above control in assay [4] of 7.28. The cytochrome c release ratio in assay [5] was determined as 1.33. Besides, in assay [6], the inhibition of aggregation came out at 85.9%.
`COc1cnc(NS(=O)(=O)c2ccc(N)cc2)nc1`: the fluorescence slope change in assay [1] was 9.5% (inactive). Besides, the inhibition in assay [2] came to 4.47%. The score in assay [3] turned out to be 1.34. In assay [4], this compound had a rescue above control of -2.23. Further, the cytochrome c release ratio in assay [5] was found to be 0.79. This compound also yielded an inhibition of aggregation in assay [6] of 77.5%.
Take `Cc1oncc1C(=O)Nc1ccc(C(F)(F)F)cc1`: the fluorescence slope change in assay [1] was 12.9% (inactive). For the same compound, in assay [2], the inhibition is -21.8%. This compound also displayed a score in assay [3] of 0.42. In assay [4], this compound displayed a rescue above control of -2.16. In assay [5], the cytochrome c release ratio was 1.42. For the same compound, in assay [6], the inhibition of aggregation was determined as 51%.
For `Clc1ccc(C(c2ccccc2Cl)C(Cl)Cl)cc1` (stereo not given), in assay [1], the fluorescence slope change was 7.7% (inactive). Besides, the inhibition in assay [2] was found to be 21%. In addition, the score in assay [3] was -3.35. For the same compound, the rescue above control in assay [4] came out at 0. In addition, in assay [5], the cytochrome c release ratio stood at 3.7. The inhibition of aggregation in assay [6] came to 72.2%.
